# The list is not random: actives were taken first. Their share in the collection is about 6.8%.
# T cruzi growth-1: T. cruzi proliferation inhibition | inhibition, % at 8.34 µM | hit rate 5.9% among 77,000 | T. cruzi beta-gal in NIH3T3, GalScreen luminescence, 90 h;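 active = mean inhibition above about 93%, with at least 55% of replicates each passing it, limit read from the data, passing the limit was not always enough; inconclusive = only one of those two conditions holds; inactive = neither condition holds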
# Pf Dd2 growth: inhibitors of Plasmodium falciparum Dd2 growth; P. falciparum Dd2 growth, SYBR Green, 72 h; stronger effect = lower value; activity change, % at 10 µM; hit rate 2.3% among 94,000; in the data active = activity change below about -80%; inconclusive = no clear call, values can overlap the other calls
# C diff growth: blocks growth of Clostridium difficile. hit rate 0.25% among 86,000. growth activity, negative = inhibition, % at 16 µg/mL (by protocol). Clostridium difficile clinical isolate growth, OD600, 24 h; stronger effect = lower value. AID 1259249;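 active = mean growth activity at or below -80% and every replicate also at or below -80%; inconclusive = mean at or below -80% but some replicate above -80%; inactive = mean growth activity above -80%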;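 also: 0% = DMSO wells and -100% = levofloxacin 16 µg/mL wells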
# T cruzi growth-2: inhibitors of T. cruzi proliferation. shares compounds with T cruzi growth-1. T. cruzi beta-gal in NIH3T3, GalScreen luminescence, 90 h. inhibition, % at 8.35 µM. hit rate 72% among 5,600;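 active = mean replicate inhibition above about 95% and at least 55% of replicates individually reaching it, limit read from the data; inconclusive = only one of the two criteria is met; inactive = neither criterion is met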
# T cruzi growth-3: inhibitors of T. cruzi proliferation | hit rate 21% among 5,600 | inhibition, % at 2.09 µM | T. cruzi beta-gal in NIH3T3, GalScreen luminescence, 90 h | shares compounds with T cruzi growth-1;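 active = mean inhibition above about 95%, with at least 55% of replicates also reaching it, limit read from the data; inconclusive = meets just one of the two conditions; inactive = meets neither condition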;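 also: plate controls were neutral control median for no effect and positive control median for full effect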
# 3T3 cytotox: kills mouse NIH/3T3 fibroblasts; shares compounds with T cruzi growth-1; NIH/3T3 viability, CellTiter-Glo ATP luminescence, 90 h; cytotoxicity (signal decrease), % at 8.35 µM; hit rate 14% among 5,600;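 active = mean signal decrease across replicates above about 35% based on untreated-well scatter, with enough replicates individually passing, limit read from the data; inconclusive = no rule stated though some were filed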;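 also: 0% = median of neutral control wells and 100% = median of positive control wells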
# NIH3T3 tox 2: NIH/3T3 (mouse) viability loss; shares compounds with T cruzi growth-1; NIH/3T3 viability, CellTiter-Glo ATP luminescence, 90 h; inhibition, % at 24.9 µM; hit rate 56% among 5,600; AID 651744;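 active = mean loss of cell viability signal at or above a set limit, and enough replicates individually reaching it; inconclusive = meets only the mean limit or only the replicate share; inactive = meets neither condition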;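 also: 0% = median of neutral control wells and 100% = median of positive control wells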
# Starred values were filed as active, the others as inactive; ? = inconclusive; . = no result given; ! = not confirmed by another sample.
SMILES,T cruzi growth-1,Pf Dd2 growth,C diff growth,T cruzi growth-2,T cruzi growth-3,3T3 cytotox,NIH3T3 tox 2
CC(C)NC(=O)N1CC2(C1)[C@@H](c1ccccc1)[C@@H](CO)N2C(=O)C1CCC1,.,34,-3,.,.,.,.
COc1cccc(CNC(=O)[C@H]2[C@H](CO)[C@H]3Cn4c(ccc(-c5ccncc5)c4=O)[C@@H]2N3C(C)=O)c1,-18,5,1,.,.,.,.
CN(C)C(=O)C[C@H]1C=C[C@@H](NC(=O)C2CC2)[C@H](CO)O1,.,.,-4,.,.,.,.
C[C@@H]1CCCCO[C@H](CN(C)S(C)(=O)=O)[C@@H](C)CN([C@@H](C)CO)C(=O)c2cc(NC(=O)C3CCCCC3)ccc2O1,39,.,5,.,.,.,.
COc1cccc(NC(=O)C[C@H]2CC[C@H]3[C@@H](COc4ccc(NC(=O)c5ccccc5F)cc4C(=O)N3C)O2)c1,.,18,2,.,.,.,.
C[C@@H]1CN([C@H](C)CO)C(=O)c2cc(NC(=O)Nc3cccc4ccccc34)ccc2O[C@H]1CN(C)Cc1ccc(Cl)c(Cl)c1,102*,15,-8,102*,96*,43*,29*
CCCC#Cc1ccc([C@@H]2[C@@H](CO)N3CCCCN(Cc4ccncc4)C[C@H]23)cc1,109*,-36,-2,98*,45,35*,67*
C[C@@H]1CCCCO[C@H](CN(C)C(=O)C2CCCCC2)[C@@H](C)CN([C@H](C)CO)C(=O)c2cc(N(C)C)ccc2O1,103*!,-3,-1,52,32,8,-9
C[C@@H]1CN([C@@H](C)CO)C(=O)Cc2cc(NC(=O)Nc3cccc4ccccc34)ccc2O[C@@H]1CN(C)Cc1ccc(-c2ccccc2)cc1,103*,12,10,108*,75,23,?
N#C[C@@H]1[C@H](c2ccc(C#CCC3CCCC3)cc2)[C@H](CO)N1C(=O)c1ccccn1,94,?,-3,.,.,.,.
C/C=C/c1ccc2c(c1)O[C@H](CN(C)Cc1ccc(F)cc1)[C@@H](C)CN([C@H](C)CO)S2(=O)=O,104*,-58,21,?,93,?,106*
C[C@@H]1CN([C@@H](C)CO)S(=O)(=O)c2ccc(-c3ccccc3)cc2O[C@@H]1CN(C)Cc1ccccc1,121*,-15,3,103*,106*,48*,105*
C[C@H]1CN([C@@H](C)CO)C(=O)c2cc(NC(=O)Nc3ccc(C(F)(F)F)cc3)ccc2O[C@H]1CN(C)CC1CCCCC1,71,-48,2,.,.,.,.
O=C(C[C@H]1CC[C@H]2[C@@H](COC[C@H](O)CN2Cc2cc(F)ccc2F)O1)N1CCc2ccccc2C1,98*,-37,-4,79,0,-8,16
C[C@@H]1CN([C@@H](C)CO)C(=O)CCCn2cc(nn2)CO[C@@H]1CN(C)S(=O)(=O)c1cccc(C#N)c1,.,32,-1,.,.,.,.
Cc1noc(C)c1NC(=O)Nc1ccc2c(c1)CC(=O)N([C@@H](C)CO)C[C@@H](C)[C@H](CN(C)Cc1ccc(C(=O)O)cc1)O2,-4,16,3,.,.,.,.
COCC#Cc1cnc2c(c1)C(=O)N([C@H](C)CO)C[C@@H](C)[C@H](CN(C)Cc1ccccc1F)O2,-7,-28,2,.,.,.,.
C[C@@H]1CCCCO[C@@H](CN(C)C(=O)Nc2ccc3c(c2)OCO3)[C@H](C)CN([C@@H](C)CO)C(=O)c2cc(NS(=O)(=O)c3ccccc3)ccc2O1,50,-1,1,.,.,.,.
C[C@H](CO)N1C[C@H](C)[C@H](CN(C)S(=O)(=O)c2cn(C)cn2)Oc2ccc(NC(=O)Nc3ccccc3)cc2CC1=O,23,6,0,.,.,.,.
CN1C(=O)c2cc(NC(=O)c3cccc(Cl)c3)ccc2OC[C@@H]2O[C@@H](CC(=O)NC3CCCCC3)CC[C@H]21,96*,-7,-4,?,43,9,?
COc1ccccc1-c1ccc([C@@H]2[C@@H](C#N)N(C(=O)NC3CCCCC3)[C@@H]2CO)cc1,95,-35,4,.,.,.,.
O=C(C[C@H]1C=C[C@@H](NC(=O)CCN2CCCCC2)[C@H](CO)O1)Nc1ccccc1,.,25,5,.,.,.,.
CC(C)NC(=O)Nc1ccc2c(c1)C(=O)N([C@@H](C)CO)C[C@H](C)[C@H](CN(C)C(=O)Nc1ccccc1)OCCCC[C@H](C)O2,100*,-21,-3,80,50,13,-4
C[C@@H]1CN([C@H](C)CO)S(=O)(=O)c2ccc(-c3cccnc3)cc2O[C@H]1CN(C)C(=O)C1CCC1,76,-5,3,.,.,.,.
C[C@@H]1CCCCO[C@@H](CN(C)C)[C@@H](C)CN([C@H](C)CO)C(=O)c2cc(NC(=O)CCCCCC(=O)Nc3ccccc3N)ccc2O1,.,25,0,.,.,.,.
SMILES,T cruzi growth-1,Pf Dd2 growth,C diff growth,T cruzi growth-2,T cruzi growth-3,3T3 cytotox,NIH3T3 tox 2
C[C@@H]1CCCCO[C@@H](CN(C)C(=O)Cc2ccccc2)[C@@H](C)CN([C@H](C)CO)C(=O)c2cc(NS(=O)(=O)c3ccccc3)ccc2O1,.,-50,4,.,.,.,.
C[C@H](CO)N1C[C@H](C)[C@H](CN(C)C(=O)C2CCCCC2)OCCCC[C@H](C)Oc2ccc(NC(=O)Nc3ccccc3)cc2C1=O,91,-1,-8,.,.,.,.
C[C@@H]1CN([C@H](C)CO)C(=O)c2cccc(NS(=O)(=O)c3cn(C)cn3)c2O[C@H]1CN(C)CC1CCCCC1,102*,16,3,-15,11,-10,-5
C/C=C/c1ccc2c(c1)O[C@@H](CN(C)Cc1ccccc1F)[C@@H](C)CN([C@@H](C)CO)S2(=O)=O,8,28,0,.,.,.,.
C[C@@H]1CCCCO[C@H](CN(C)Cc2ccc3c(c2)OCO3)[C@@H](C)CN([C@@H](C)CO)C(=O)c2cc(NC(=O)Nc3ccc(C(F)(F)F)cc3)ccc2O1,?,-66,-100*,97*,116*,117*,104*
O=S(=O)(c1cccc(F)c1)N1CC[C@@H]2[C@H]1c1cc(C#Cc3ccccc3F)ccc1N[C@@H]2CO,?,-9,-6,92,108*,34,104*
C[C@@H]1CCCCO[C@@H](CN(C)C(=O)Nc2ccc(F)cc2)[C@@H](C)CN([C@H](C)CO)C(=O)c2cc(NC(=O)C3CCCCC3)ccc2O1,56,-48,-2,.,.,.,.
CC(C)CC#Cc1ccc2c(c1)O[C@H](CN(C)C(=O)Nc1ccccc1)[C@H](C)CN([C@H](C)CO)S2(=O)=O,126*,-65,23,100*,107*,-10,106*
CCCC#Cc1cnc2c(c1)C(=O)N([C@H](C)CO)C[C@H](C)[C@@H](CN(C)CCC)O2,67,-47,0,.,.,.,.
Cc1ccc(S(=O)(=O)Nc2ccc3c(c2)C(=O)N(C)[C@@H]2CC[C@H](CC(=O)NCCc4ccncc4)O[C@@H]2CO3)cc1,-19,17,18,.,.,.,.
CC(C)NC(=O)Nc1ccc2c(c1)C(=O)N([C@H](C)CO)C[C@@H](C)[C@H](CN(C)Cc1ccccc1)OCCCC[C@H](C)O2,29,-77,2,.,.,.,.
NCC[C@@H]1CC[C@@H](NC(=O)C2CC2)[C@H](CO)O1,.,17,-1,.,.,.,.
O=C(Nc1ccccc1)NC1(c2cn(CC(=O)N3CCN(c4ccccc4)CC3)nn2)CCCCC1,.,.,-2,.,.,.,.
